The target of test [1] is Estrogen receptor (Homo sapiens) (UniProt P03372). As to the kind of experiment: qHTS assay for small molecule antagonists of estrogen receptor alpha signaling (AID 588513; active = well fitted curve in the direction sought with a large enough effect in the signal ratio, with a control signal flat, not every such curve was filed as active; the % refers to the signal ratio; also: % is scaled to controls: 0 for no effect and ±100 for the full control effect). The method, boiled down:
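ER-alpha-UAS-bla GripTite HEK 293 cells in 2% charcoal/dextran-treated FBS medium; compounds titrated (1:2, duplicate), then stimulated with 0.5 nM 17-beta-estradiol for 18 h at 37C. CCF4 beta-lactamase fluorescence; Hill-fit IC50 and efficacy.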

Test [2] has the same target. Kind of test: qHTS assay for small molecule agonists of estrogen receptor alpha signaling (AID 588514).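 Also: 0% = vehicle only and 100% = reference agonist; nearly all actives have a fitted effect of over 70% in size.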 The method, boiled down: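 ER-alpha-UAS-bla GripTite HEK 293 cells in medium with 2% charcoal/dextran-treated FBS were treated with compound titrations at 37 C for 18 hrs; beta-lactamase reporter read by CCF4 fluorescence after 2 hrs at RT.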
(In general: Quantitative high-throughput screening tests each substance at several concentrations.)

Test [3] addresses Androgen receptor (Homo sapiens) (UniProt P10275). As to the kind of experiment: qHTS assay for small molecule agonists of androgen receptor signaling (AID 588515; active = well fitted curve in the direction sought with a large enough effect in the signal ratio, with a control signal flat; the % refers to the signal ratio; also: % is scaled to controls: 0 for no effect and ±100 for the full control effect). The settings on record: AR-UAS-bla HEK293, beta-lactamase ratio, agonist 16 h; active compounds read high. Put shortly: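 EC50 and efficacy came from Hill fits of titrations (up to 92 uM) normalized to 30 nM R1881 as 100% and DMSO as 0%. Compound exposure was 16 h at 37 C on AR-UAS-bla HEK293 cells, with a 405/460/530 nm CCF4 fluorescence read.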

Test [4] has the same target. Kind of test: qHTS assay for small molecule antagonists of androgen receptor signaling (AID 588516; active = well fitted curve in the direction sought with a large enough effect in the signal ratio, with a control signal flat, not every such curve was filed as active; the % refers to the signal ratio; also: % is scaled to controls: 0 for no effect and ±100 for the full control effect). The method, boiled down: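 AR-UAS-bla GripTite HEK 293 cells (2000/well) treated with compound titrations plus 10 nM R1881 for 16 h at 37C. Beta-lactamase read by CCF4 FRET (460/530 nm); IC50 from Hill fits, normalized to R1881 and DMSO control wells.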
The target of test [5] is Ubiquitin carboxyl-terminal hydrolase 1 (Homo sapiens) (UniProt O94782). Kind of test: Inhibitors of USP1/UAF1: Pilot qHTS (AID 504865; active = well fitted inhibition curve with a large enough effect;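 also: rhodamine fluorescence freed from ubiquitin-rhodamine substrate followed over time; top concentration of the series differs between compounds; % is scaled to controls: 0 for no effect and ±100 for the full control effect; nearly all actives have a fitted effect of over 35% in size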). Put shortly:
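USP1/UAF1 complex at 1 nM preincubated 15 min at room temperature with compound, then Ub-Rho substrate added at 150 nM final. Fluorescence (480/540 nm) read kinetically in 50 mM HEPES pH 7.8, 0.5 mM EDTA, 1 mM TCEP, 0.1 mg/ml BSA, 0.01% Tween-20.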

The target in test [6] is DNA dC->dU-editing enzyme APOBEC-3G (Homo sapiens) (UniProt Q9HC16). As to the kind of experiment: qHTS for inhibitors of Vif-A3G interactions: Validation (AID 588379; active = well fitted inhibition curve with a large enough effect; also: 0% is about no effect). Put shortly:
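HeLa cells stably expressing Vif and A3G-eYFP, 700 cells/well, incubated overnight at 37 deg C, then exposed to compound overnight at 37 deg C. Inhibition of Vif-mediated degradation read as increased yellow fluorescence (Ex 488/Em 500-530) by laser-scanning cytometry.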

Test [7] has as its target Bile acid receptor (Homo sapiens) (UniProt Q96RI1). Kind of test: qHTS assay for small molecule antagonists of farnesoid X receptor signaling (AID 588526). Also: % is scaled to controls: 0 for no effect and ±100 for the full control effect. Put shortly:
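Beta-lactamase reporter antagonist mode: HEK293T FXR-UAS-bla cells, titrated compound, CDCA stimulation, 16 h 37 C, CCF4 dye 2 h RT. Data normalized to CDCA 50 uM and DMSO; Hill-fit IC50.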

The target in test [8] is Glucocorticoid receptor (Homo sapiens) (UniProt P04150). Kind of test: qHTS assay for small molecule agonists of glucocorticoid receptor signaling (AID 588532; active = well fitted curve in the direction sought with a large enough effect in the signal ratio, with a control signal flat; the % refers to the signal ratio;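 also: 100% = dexamethasone at 0.1 µM and 0% = DMSO only wells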). The note with it: HeLa MMTV-bla, beta-lactamase ratio, agonist, 18 h; active compounds read high; percent of dexamethasone control, DMSO zero. Put shortly:
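Agonist-mode qHTS: GRE-driven beta-lactamase in HeLa cells exposed 18 h to titrated compounds (up to 92 uM), then CCF4 ratio read after 2 h at RT; Hill-fitted EC50, efficacy relative to 0.1 uM dexamethasone.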

For test [9] the target is unchanged. As to the kind of experiment: qHTS assay for small molecule antagonists of glucocorticoid receptor signaling (AID 588533; active = well fitted inhibition curve with a large enough effect in the signal ratio, with a control signal flat, not every such curve was filed as active; the % refers to the signal ratio). Put shortly:
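Antagonist-mode qHTS: compound titrations added to GRE-bla HeLa cells, then dexamethasone 2 nM final; 18 h, 37 C. CCF4 FRET fluorescence normalized to dexamethasone and DMSO; IC50 from Hill fit.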

“And” between values parts separate entries of the source, which are not always exact repeats. Equal values may be shown once. A number with no mark means an inactive call. Results filed as inconclusive are left out. The source made the active and inactive calls. Unless noted, calls follow the shape of the full dose curve.

Sequence of Androgen receptor (Homo sapiens) (P10275 whole entry, looked up): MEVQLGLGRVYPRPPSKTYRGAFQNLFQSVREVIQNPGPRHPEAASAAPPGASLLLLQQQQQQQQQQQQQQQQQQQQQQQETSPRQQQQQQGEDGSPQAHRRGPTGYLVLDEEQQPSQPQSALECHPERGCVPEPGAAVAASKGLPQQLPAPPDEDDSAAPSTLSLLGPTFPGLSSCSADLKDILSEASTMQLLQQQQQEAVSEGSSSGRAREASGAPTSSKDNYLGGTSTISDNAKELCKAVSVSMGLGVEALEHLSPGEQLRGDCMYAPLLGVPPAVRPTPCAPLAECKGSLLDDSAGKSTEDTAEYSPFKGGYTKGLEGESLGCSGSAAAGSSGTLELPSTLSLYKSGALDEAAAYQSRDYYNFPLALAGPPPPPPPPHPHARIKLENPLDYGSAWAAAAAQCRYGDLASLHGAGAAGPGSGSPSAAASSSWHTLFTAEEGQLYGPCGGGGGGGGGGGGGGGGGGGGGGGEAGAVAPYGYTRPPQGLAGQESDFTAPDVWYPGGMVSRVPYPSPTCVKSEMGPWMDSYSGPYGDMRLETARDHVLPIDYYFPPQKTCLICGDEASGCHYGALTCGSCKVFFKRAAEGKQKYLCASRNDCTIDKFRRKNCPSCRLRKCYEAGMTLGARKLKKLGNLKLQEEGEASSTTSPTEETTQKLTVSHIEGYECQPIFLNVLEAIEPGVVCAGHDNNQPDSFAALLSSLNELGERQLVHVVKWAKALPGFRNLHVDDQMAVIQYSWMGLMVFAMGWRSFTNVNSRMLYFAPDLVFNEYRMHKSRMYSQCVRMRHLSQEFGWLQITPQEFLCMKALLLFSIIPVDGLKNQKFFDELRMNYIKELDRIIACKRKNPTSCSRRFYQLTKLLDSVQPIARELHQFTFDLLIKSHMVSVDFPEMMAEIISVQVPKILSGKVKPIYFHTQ
Sequence of Glucocorticoid receptor (Homo sapiens) (P04150 whole entry, looked up): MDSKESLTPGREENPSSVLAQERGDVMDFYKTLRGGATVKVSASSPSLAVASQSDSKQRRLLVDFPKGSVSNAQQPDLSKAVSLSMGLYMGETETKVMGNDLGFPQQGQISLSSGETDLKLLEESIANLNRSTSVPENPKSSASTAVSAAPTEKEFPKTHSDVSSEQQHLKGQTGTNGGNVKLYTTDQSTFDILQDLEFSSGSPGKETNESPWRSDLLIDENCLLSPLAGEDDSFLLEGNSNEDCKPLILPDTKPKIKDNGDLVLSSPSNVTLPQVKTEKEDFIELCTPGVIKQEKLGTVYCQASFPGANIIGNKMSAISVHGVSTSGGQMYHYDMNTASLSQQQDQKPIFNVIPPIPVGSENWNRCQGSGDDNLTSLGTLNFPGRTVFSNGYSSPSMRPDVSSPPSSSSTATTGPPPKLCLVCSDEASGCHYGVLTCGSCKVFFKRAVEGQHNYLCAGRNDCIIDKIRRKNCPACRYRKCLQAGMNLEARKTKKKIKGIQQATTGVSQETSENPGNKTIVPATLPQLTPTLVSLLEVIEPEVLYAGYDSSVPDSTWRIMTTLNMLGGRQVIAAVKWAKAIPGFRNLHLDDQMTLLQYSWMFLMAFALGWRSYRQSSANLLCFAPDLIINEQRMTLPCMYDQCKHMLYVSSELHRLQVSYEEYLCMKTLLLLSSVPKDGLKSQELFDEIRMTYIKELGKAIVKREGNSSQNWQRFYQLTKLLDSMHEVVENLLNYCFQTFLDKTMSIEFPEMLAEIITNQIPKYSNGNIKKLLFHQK
Sequence of DNA dC->dU-editing enzyme APOBEC-3G (Homo sapiens) (Q9HC16 whole entry, looked up): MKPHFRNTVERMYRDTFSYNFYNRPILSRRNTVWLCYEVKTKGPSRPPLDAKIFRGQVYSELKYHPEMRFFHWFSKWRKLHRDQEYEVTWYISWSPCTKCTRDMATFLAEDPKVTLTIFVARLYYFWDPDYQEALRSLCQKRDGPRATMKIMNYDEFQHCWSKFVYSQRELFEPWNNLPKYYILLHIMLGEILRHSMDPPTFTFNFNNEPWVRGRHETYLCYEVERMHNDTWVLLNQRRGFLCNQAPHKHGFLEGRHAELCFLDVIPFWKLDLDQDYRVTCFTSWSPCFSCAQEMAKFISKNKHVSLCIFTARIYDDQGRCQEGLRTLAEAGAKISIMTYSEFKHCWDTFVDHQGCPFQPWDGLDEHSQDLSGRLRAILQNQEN
Sequence of Bile acid receptor (Homo sapiens) (Q96RI1 whole entry, looked up): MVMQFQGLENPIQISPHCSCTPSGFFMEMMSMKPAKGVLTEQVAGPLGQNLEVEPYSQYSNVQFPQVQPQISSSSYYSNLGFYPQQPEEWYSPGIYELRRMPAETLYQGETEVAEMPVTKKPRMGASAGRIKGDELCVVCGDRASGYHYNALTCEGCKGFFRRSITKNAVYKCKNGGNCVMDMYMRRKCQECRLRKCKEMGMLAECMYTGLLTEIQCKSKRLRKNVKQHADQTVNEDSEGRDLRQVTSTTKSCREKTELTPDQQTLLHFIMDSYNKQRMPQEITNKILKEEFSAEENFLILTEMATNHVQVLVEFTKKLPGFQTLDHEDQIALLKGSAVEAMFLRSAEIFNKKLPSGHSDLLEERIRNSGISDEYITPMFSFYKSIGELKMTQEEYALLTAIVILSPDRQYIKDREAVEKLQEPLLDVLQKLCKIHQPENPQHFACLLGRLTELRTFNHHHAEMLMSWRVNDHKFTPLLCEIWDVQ
Sequence of Estrogen receptor (Homo sapiens) (P03372 whole entry, looked up): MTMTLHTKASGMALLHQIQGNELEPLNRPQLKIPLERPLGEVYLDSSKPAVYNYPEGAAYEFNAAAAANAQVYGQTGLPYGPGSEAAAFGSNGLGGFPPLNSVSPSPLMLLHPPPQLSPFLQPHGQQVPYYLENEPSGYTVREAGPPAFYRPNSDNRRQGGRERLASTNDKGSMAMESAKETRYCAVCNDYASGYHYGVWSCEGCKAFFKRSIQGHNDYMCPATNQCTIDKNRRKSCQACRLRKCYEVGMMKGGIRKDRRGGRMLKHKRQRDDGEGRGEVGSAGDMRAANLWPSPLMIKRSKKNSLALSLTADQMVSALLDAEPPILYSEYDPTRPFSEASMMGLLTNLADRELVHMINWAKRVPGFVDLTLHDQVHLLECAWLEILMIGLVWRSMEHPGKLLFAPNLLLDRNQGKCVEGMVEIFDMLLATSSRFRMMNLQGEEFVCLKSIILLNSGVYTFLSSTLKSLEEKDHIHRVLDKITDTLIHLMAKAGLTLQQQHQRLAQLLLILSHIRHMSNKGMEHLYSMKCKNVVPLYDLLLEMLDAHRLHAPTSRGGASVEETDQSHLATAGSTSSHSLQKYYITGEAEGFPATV
Sequence of Ubiquitin carboxyl-terminal hydrolase 1 (Homo sapiens) (O94782 whole entry, looked up): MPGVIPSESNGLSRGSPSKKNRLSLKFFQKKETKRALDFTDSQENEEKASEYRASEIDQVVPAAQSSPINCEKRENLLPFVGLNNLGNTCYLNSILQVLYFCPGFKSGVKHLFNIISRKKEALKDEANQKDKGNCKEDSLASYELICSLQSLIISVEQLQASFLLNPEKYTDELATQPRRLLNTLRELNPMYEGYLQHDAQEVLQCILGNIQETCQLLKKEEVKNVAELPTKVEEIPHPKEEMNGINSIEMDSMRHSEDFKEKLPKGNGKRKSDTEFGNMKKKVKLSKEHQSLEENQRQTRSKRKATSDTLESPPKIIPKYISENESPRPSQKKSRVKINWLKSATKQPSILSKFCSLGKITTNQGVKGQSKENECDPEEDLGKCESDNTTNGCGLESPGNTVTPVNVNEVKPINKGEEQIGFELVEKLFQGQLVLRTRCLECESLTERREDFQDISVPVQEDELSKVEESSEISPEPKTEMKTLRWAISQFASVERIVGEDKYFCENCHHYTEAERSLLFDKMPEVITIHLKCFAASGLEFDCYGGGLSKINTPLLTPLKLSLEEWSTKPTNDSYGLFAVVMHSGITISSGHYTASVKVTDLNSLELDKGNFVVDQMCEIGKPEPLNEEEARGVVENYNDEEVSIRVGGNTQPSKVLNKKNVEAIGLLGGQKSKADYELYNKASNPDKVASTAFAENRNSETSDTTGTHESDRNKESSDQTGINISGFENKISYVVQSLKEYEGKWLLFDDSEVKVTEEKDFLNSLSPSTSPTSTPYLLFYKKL

Turning to `CC(C)C(C)(C)C(C)(C)C(C)(C)S`, the call in test [1], in test [2] and in [4] was inactive. Moreover, in test [3], the activation is -7.25% and 10.8%.

`COc1cc(C=O)ccc1O`: the Potency result in [5] was “inactive”. For the same molecule, the call in test [6], in test [1], in [2], in test [4] and in test [7] was inactive.

Take `OC(CCCN1CCCCC1)(c1ccccc1)c1ccccc1`: the Potency result in test [5] was “inactive”.

In the case of `CCN(CC)CCOc1ccc(/C(=C(\Cl)c2ccccc2)c2ccccc2)cc1`, the activation in test [3] was -16%; in [8], 7.97%. For the same molecule, the molecule was classed as inactive in test [4] and in test [9].

As for `CN(C(=O)C(Cl)Cl)c1ccc(OC(=O)c2ccco2)cc1`, the Potency entry in test [5] was “inactive”.

Take `Cc1ccc(O)cc1`: in [5], the Potency entry was “inactive”. The call in test [7] was inactive. Also, the activation in test [8] was -6.73%.

`CCCCC(CC)COC(=O)c1ccccc1C(=O)O` (configuration not stated): the molecule was classed as inactive in test [9].

Turning to `Nc1cccc2c(N)cccc12`, the result in test [2] and in test [7] was inactive. Also, the activation in [3] was -5.98% and -0.762%.

On to `OCc1c[nH]c2ccccc12`, for which the Potency entry in test [5] is “inactive”. Moreover, the activation in [3] was -13.7%. Besides, the molecule was classed as inactive in test [4] and in [7].

For the molecule `CCCC(=O)c1cc(O)c(O)cc1O`, the molecule was classed as inactive in test [1], in test [2] and in [7]. The activation in test [3] is -9.57%; in [8], 7.26%.

For `Oc1ccccc1`, the outcome in test [7] was inactive.

Consider `CC(=O)OC/C=C(C)/C=C/C=C(C)/C=C/C1=C(C)CCCC1(C)C`, for which the Potency entry in test [5] is “inactive”. Further, the molecule was classed as inactive in test [1] and in test [2].

In the case of `CCCCCCCCCCCC[N+](C)(C)Cc1ccccc1`, the activation in test [3] is -8.21%; in test [8] it was 1.25%. Also, the molecule was called inactive in test [4], in [7] and in test [9].

As to `Cc1ccc2c(Cl)cc(Cl)c(O)c2n1`, the Potency result in [5] is “inactive”.

As for `C[C@@H](C1=C(CCN(C)C)Cc2ccccc21)c1ccccn1`, the Potency result in test [5] is “inactive”. Moreover, the outcome in test [6] was inactive.

On to `C1=CC2C3C=CC(C3)C2C1` (configuration not stated), for which the activation in test [8] was -4.75%.

For `NCC(=O)O`, the Potency result in [5] was “inactive”. Also, the result in test [6] was inactive.

Regarding `CC(C)(C)c1ccc(O)c(O)c1`, the molecule was called inactive in test [7] and in test [9]. The activation in test [8] was 27.4% and -11.3%.

With `O=C(Oc1ccccc1)c1ccccc1O`, the molecule was classed as inactive in test [2] and in test [9].

On to `Cc1cc(C(C)(C)C)c(O)c(C(C)(C)C)c1`, for which the Potency result in [5] is “inactive”. The molecule was classed as inactive in [7] and in test [9]. The activation in test [8] was -5.33% and 4.56%.

Regarding `COC(=O)c1c(Cl)c(Cl)c(C(=O)OC)c(Cl)c1Cl`, the Potency result in [5] is “inactive”. The molecule was classed as inactive in test [2], in test [7] and in test [9]. Besides, in test [8], the activation was -1.01%.

Take `C1N2CN3CN1CN(C2)C3`: the Potency result in test [5] is “inactive”.

On to `CN1C(=O)c2ccccc2C1=O`, for which the activation in test [8] is -9.8%. For the same molecule, the molecule was called inactive in [9].

Consider `O=C(NO)c1ccccc1`, for which the outcome in test [7] and in test [9] was inactive. Also, in test [8], the activation is -5.9%.
